Measurements: PubChem BioAssay AID1209 (Sanford-Burnham Center for Chemical Genomics, 2008)
Where “and” joins values, the source holds several entries; their conditions need not be identical. Equal entries are not always repeated. The whole screen tested about 190,000 compounds, of which about 810 (0.43%) were called active. The entries come from a sample that favours actives as a whole. Unmarked numbers belong to inactive results. No stated cut-off is given here; in the data, active means inhibition above about 50%; inactive means the rest.

target: Mannose-6-phosphate isomerase (Homo sapiens) (UniProt P34949); assay: MPI enzyme activity inhibition – biochemical, fluorescence intensity, coupled assay, primary screen (AID 1209); settings: purified PMI enzyme, at 20 µM, stronger effect = higher value;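 further: plate controls were DMSO vehicle for no effect and wells lacking substrate for full effect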
Sequence (P34949 whole entry, looked up): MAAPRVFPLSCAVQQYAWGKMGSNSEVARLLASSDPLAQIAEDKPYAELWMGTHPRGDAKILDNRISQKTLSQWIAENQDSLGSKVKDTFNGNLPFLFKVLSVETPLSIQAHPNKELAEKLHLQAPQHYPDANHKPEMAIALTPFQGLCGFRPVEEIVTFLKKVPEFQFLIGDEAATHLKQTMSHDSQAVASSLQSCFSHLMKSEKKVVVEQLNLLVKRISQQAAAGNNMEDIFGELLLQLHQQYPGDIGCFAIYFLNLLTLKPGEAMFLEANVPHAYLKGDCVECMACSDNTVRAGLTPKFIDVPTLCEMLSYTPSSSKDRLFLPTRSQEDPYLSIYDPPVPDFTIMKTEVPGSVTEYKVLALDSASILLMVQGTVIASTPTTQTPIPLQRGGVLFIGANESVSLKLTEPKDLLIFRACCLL

| SMILES | inhibition |
| --- | --- |
| Oc1ccc2ccccc2c1/C=N/c1nccs1 | 39.6% |
| CC(C)(C)c1ccc(S(=O)(=O)O/N=C2/CCCCC2c2ccc([N+](=O)[O-])cc2[N+](=O)[O-])cc1 (stereo not given) | 7.7% |
| CCc1ccc(NC(=S)Nc2cccc3cnccc23)cc1 | 40.2% |
| CC1(C)Cc2c(sc(N)c2C#N)C(C)(C)N1 | 11.6% |
| COc1ccc(N/C=C2/CCCCC2=O)cc1 | 18.1% |
| Cc1ccc(NC(=O)NC(=O)N(C(C)C)S(C)(=O)=O)nc1 | -7.9% |
| O=C(NC1CCCC1)c1ccc(CS(=O)(=O)c2ccc(Br)cc2)o1 | -7% |
| Cc1nn(C)c(C)c1N1C(=O)c2cccc3c(N)ccc(c23)C1=O | 6% |
| COc1ccc(NC(=S)NCC2CCN(c3ccc(OC)cc3)C2)cc1 (stereo not given) | 49.3% |
| CCOC(=O)C[n+]1c(C)sc2ccc(OC)cc21 | 3.3% |
| COC(=O)c1ccc(NC(=S)NCCCN2CCCC2=O)cc1 | -0.7% |
| O=C(NC1CCCCCCC1)c1ccc2c(c1)N(Cc1ccc(F)cc1)C(=O)CS2=O (stereo not given) | 0.6% |
| CCOC(=O)c1sc(NC(=O)c2cc(-c3ccccc3)nc3ccccc23)c(C#N)c1C | 79% (active) |
| COc1ccc2c(c1)-c1nc(/N=C/c3c(O)ccc4ccccc34)sc1CC2 | 77.9% (active) |
| CCC1N=C(SC)NC(C)=C1C(=O)c1ccccc1 (stereo not given) | -36.6% |
| COc1cc(/C=C(\C#N)c2nc3ccc(C)cc3[nH]2)cc([N+](=O)[O-])c1O | 46.2% |
| C=CCOC(=O)C1=C(C)NC(SCC(=O)NC(=O)OCC)=C(C#N)C1c1cccnc1 (stereo not given) | -29.7% |
| CC1CCCCN1Cc1c(O)ccc2c(=O)c(-c3nc4ccccc4s3)c(N)oc12 (stereo not given) | 58% (active) |
| Oc1c(C(c2cccs2)N2CCN(c3ccccc3)CC2)ccc2cccnc12 (stereo not given) | 58.8% (active) |
| CCCN1CNC(=S)N(c2ccccc2OCC)C1 | -9.9% |
| O=C1CCC([N+](=O)[O-])C(c2cccc(Br)c2)N1 (stereo not given) | -1% |
| O=c1[nH][nH]c(-c2ccccc2)c1C=Nc1ccc(Cl)cc1 | -4.3% |
| Cc1cccc(-n2c(Cc3ccccc3)nnc2SCC(=O)N2CCOCC2)c1 | -6.7% |

| SMILES | inhibition |
| --- | --- |
| Nc1nc2c(s1)COc1ccccc1-2 | 12.7% |
| COc1cc(/C=N/Nc2nc(N3CCCC3)nc(N3CCCC3)n2)ccc1O | 7.9% |
| Cc1ccc(S(=O)(=O)N2CCC(C(=O)N[C@H](C(=O)NCc3ccco3)C(C)C)CC2)cc1 | -3.1% |
| O=C1NC(=Nc2ccccc2)c2ccc([N+](=O)[O-])cc21 | 28.5% |
| COc1ccc(C(=O)Oc2ccc(C(=S)N3CCOCC3)cc2)cc1 | 51% (active) |
| COc1cc(C(=O)NCc2ccccc2)cc(Br)c1OC | 1.2% |
| O=C(O)CCCN=Cc1c(O)c2ccccc2oc1=O | 3.2% |
| Cc1ccc2[nH]c(=O)c(CN(CC3CCCO3)C(=S)NCc3ccco3)cc2c1 (stereo not given) | 17.8% |
| c1ccc2c(c1)[nH]c1c(N3CCOCC3)ncnc12 | 7.2% |
| CCOC(=O)Cc1csc(NC(=O)C(C)(C)CC)n1 | -7.2% |
| O=c1cc(-c2ccc(O)cc2)oc2cc(O)c(C3OC(CO)C(O)C(O)C3O)c(O)c12 (stereo not given) | 7.9% |
| CCOC(=O)c1sc(N/N=C/c2cccc(C)c2)nc1C | 7.8% |
| CCOc1ccccc1NC(=O)NCc1cccnc1 | 0.3% |
| CS(=O)(=O)N(CC(=O)NC1CC1)c1cccc(F)c1 | 6.9% |
| O=C1NC(=S)S/C1=C\c1ccc(SCc2ccco2)o1 | 10.3% |
| Cc1occc(=O)c1O | -5.2% |
| O=C(CCNC(=O)c1ccccc1Cl)Nc1ccc(Br)c(C(F)(F)F)c1 | 15% |
| CCn1cc(C(=O)OCC(=O)c2cc(C)n(-c3cccc(C(F)(F)F)c3)c2C)c(=O)c2ccc(C)nc21 | -6.6% |
| COc1cccc(C(=O)COc2ccc3ccc(=O)oc3c2)c1 | -1.6% |
| Cc1c(OCC(F)(F)F)ccnc1CS(=O)c1nc2ccccc2[nH]1 (stereo not given) | 30.6% and 46.2% |
| CC1=NOC(=O)/C1=C\c1ccc(-c2ccc(Cl)c(C(=O)O)c2)o1 | 66.6% (active) |
| COc1cccc(C(c2sc3ncnn3c2O)N2CCc3ccccc3C2)c1 (stereo not given) | 40.6% |
| O=C(CSc1nc2c(sc3ccccc32)c(=O)n1Cc1ccccc1)NCC1CCCO1 (stereo not given) | 15.3% |

| SMILES | inhibition |
| --- | --- |
| Cc1cc(C)nc(/N=c2/ssnc2Cl)c1 | 60.1% (active) |
| Cc1cccc(OC(=O)c2cncc(Br)c2)c1 | -2.9% |
| CC(C)CC(C(=O)NC1CCCC1)N(Cc1cccs1)C(=O)c1snc(C(N)=O)c1N (stereo not given) | 13% |
| Cc1ccc(C2CC(C(F)(F)F)n3ncc(C(=O)NCc4ccco4)c3N2)cc1 (stereo not given) | 108% (active) |
| O=C(CSc1ccc(-c2ccccn2)nn1)c1ccc(F)cc1 | 62.5% (active) |
| S=c1[nH]nc(C2CCCCC2)n1/N=C/c1ccco1 | -1.6% |
| CCCn1nnnc1NCc1ccc(F)cc1 | -4.6% |
| O=C(O)CC(NC(=O)COc1ccc(Cl)cc1Cl)C(=O)O (stereo not given) | 4.9% |
| CCOC(=O)c1c(C)oc2c1C(=O)c1ccccc1C2=O | -48.2% |
| Cn1c(-c2cccc(Br)c2)n[nH]c1=O | -8.4% |
| COCCNC(=S)Nc1cccc2cnccc12 | 17.7% |
| Cc1ccc(S(=O)(=O)NCc2ccc(/C=C(/C#N)C(=O)NCc3ccccc3)o2)cc1 | 58.4% (active) |
| CCN1CCCC1CNC(=O)CSc1cc(=O)n(C)c2cc(Cl)ccc12 (stereo not given) | -0.3% |
| O=S1(=O)CC(O)C(NCc2ccco2)C1 (stereo not given) | -0.2% |
| CC(C)(C=O)C1=CC(=O)c2ccccc2C1=O | -17.2% |
| CCN(CC)c1ccc(NC(=O)/C=C/c2cc(Br)ccc2OC)cc1 | 6.9% |
| Cc1cccc(-n2nnnc2SCC(=O)c2cc(C)n(Cc3ccco3)c2C)c1 | -2.6% |
| CCOc1ccccc1N(C(=O)c1ccco1)C(C(=O)NC1CCCC1)c1cccnc1 (stereo not given) | 5.1% |
| c1ccc2c(-c3nn[nH]n3)cccc2c1 | -8.6% |
| CC1CCCN(CCC(=O)c2ccc(Br)cc2)C1 (stereo not given) | 60.1% (active) |
| Cc1cc(NC(=O)c2cc(-c3ccccc3)on2)n(-c2ccccc2)n1 | 0.3% |
| O=C1OC(Nc2cc(Br)cc3cccnc23)c2ccccc21 (stereo not given) | 14.2% |
| COc1ccc2c(c1)-c1nc(N)sc1CC2 | 73.3% (active) |

| SMILES | inhibition |
| --- | --- |
| O=C(CCNc1cccc(F)c1)c1cccc([N+](=O)[O-])c1 | 37.8% |
| Cc1ccccc1-c1cc(C(=O)Nc2sc(C(=O)OC(C)C)c(C)c2C#N)c2ccccc2n1 | 61.2% (active) |
| Cc1ccc(S(=O)(=O)N(C)C)cc1NC(=S)Nc1ccc2[nH]c(=O)[nH]c2c1 | 44.5% |
| Cc1cc(C)c2sc(N(CCCN(C)C)C(=O)COc3ccc(Cl)cc3)nc2c1 | 50.2% (active) |
| COc1ccc2c(c1O)-c1ccccc1CCN(C)C2 | -0.5% |
| O=C(CSc1nc2ccc(Cl)cc2[nH]1)NCc1ccco1 | 1.5% |
| CCOC(=O)N1CCN(Cc2ccccn2)CC1 | 3.7% |
| S=C(NCCCn1ccnc1)Nc1ccc(Cl)cc1Cl | 5.5% |
| COC(=O)C1=C(NC(=O)c2ccccc2C)CCS1 | -17.4% |
| O=C(O)c1ccc(-c2nc(-c3ccccc3)cs2)cc1 | -11.3% |
| COc1cc(-c2cc(=O)c3ccccc3o2)ccc1O | 5.9% |
| O=S(=O)(Nc1cc(Sc2ncn[nH]2)c(O)c2ccccc12)c1ccccc1 | 99.3% (active) |
| COc1ccc(C(=S)N2CCN(c3cccc(Cl)c3)CC2)c(OC)c1 | 20.6% |
| O=C(Nc1cccc(S(=O)(=O)Nc2ccccc2F)c1)c1ccc2ccccc2n1 | 70.4% (active) |
| CCN1CCN(C(c2cccc(OC)c2)c2sc3nc(C)nn3c2O)CC1 (stereo not given) | 2.4% |
| C=CCNC(=S)Nc1ccc(Cl)c(S(=O)(=O)N2CCOCC2)c1 | -6.8% |
| O=C1c2ccccc2C(=O)N1CCSc1ncn[nH]1 | -7.4% |
| CCOc1ccccc1OCc1nn2c(COc3ccccc3)nnc2s1 | 45.2% |
| CCS(=O)(=O)N1CCC(C(=O)NCc2cccnc2)CC1 | 4.6% |
| Oc1ccc2ccccc2c1C=NC12CN3CCN(CN(C3)C1)C2 | 67.7% (active) |
| Cc1noc(C(=O)Nc2c(C)n(C)n(-c3ccccc3)c2=O)c1Cl | -5.9% |
